This is a sample that favours compounds with a hit; in the whole collection about 2.5% have one here.
TMEM16A inh = mouse TMEM16A channel inhibition, primary screen; 310,000 tested, 1.2% active; HEK293 TMEM16A/YFP iodide influx fluorescence, ionomycin; normalized B-score (activity score, 25-100; higher = stronger inhibition) at 10 µM;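 active = ratio plate-corrected score three or more library SD toward inhibition, starting fluorescence score within five deviations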;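 also: score derived from kinetic fluorescence span divided by baseline fluorescence per well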
Target sequence (Q8BHY3 whole entry, looked up): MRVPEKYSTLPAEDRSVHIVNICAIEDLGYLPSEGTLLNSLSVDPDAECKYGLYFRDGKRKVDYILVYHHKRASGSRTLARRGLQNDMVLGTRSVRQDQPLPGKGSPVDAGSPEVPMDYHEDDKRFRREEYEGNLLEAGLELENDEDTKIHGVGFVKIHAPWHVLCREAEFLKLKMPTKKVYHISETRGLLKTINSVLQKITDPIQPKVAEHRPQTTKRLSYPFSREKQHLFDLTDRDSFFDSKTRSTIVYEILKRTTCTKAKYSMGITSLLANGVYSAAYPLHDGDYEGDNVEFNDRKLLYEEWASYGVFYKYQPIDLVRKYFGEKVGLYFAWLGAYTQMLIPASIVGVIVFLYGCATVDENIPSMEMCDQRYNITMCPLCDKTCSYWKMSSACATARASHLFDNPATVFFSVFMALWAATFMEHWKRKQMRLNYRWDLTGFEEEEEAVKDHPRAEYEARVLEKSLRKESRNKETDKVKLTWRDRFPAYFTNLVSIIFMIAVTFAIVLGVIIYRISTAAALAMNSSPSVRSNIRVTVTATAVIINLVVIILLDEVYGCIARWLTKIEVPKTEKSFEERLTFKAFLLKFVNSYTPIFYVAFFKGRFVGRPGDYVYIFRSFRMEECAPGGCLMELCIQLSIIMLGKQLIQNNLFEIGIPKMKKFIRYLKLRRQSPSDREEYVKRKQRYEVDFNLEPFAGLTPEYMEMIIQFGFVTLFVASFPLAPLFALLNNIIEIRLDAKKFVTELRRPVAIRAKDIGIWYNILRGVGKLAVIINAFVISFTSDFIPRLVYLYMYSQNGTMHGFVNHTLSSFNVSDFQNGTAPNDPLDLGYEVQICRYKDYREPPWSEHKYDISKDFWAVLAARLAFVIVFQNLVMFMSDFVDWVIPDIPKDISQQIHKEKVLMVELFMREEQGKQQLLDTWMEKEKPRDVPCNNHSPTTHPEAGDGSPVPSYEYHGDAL
Jurkat NFkB inh = inhibitors of the PMA/ionomycin-induced NF-kB reporter in Jurkat cells. PMA/ionomycin-induced NF-kB luciferase reporter, luminescence. 330,000 tested, 0.53% active. AID 435003. inhibition, % at 4 µM; in the data active = inhibition above about 50%
697 NFkB inh = inhibitors of the PMA/ionomycin-induced NF-kB reporter in 697 B cells; 697 B-cell NF-kB luciferase reporter, 16 h; inhibition, % at 4 µM; 330,000 tested, 0.33% active; in the data active = inhibition above about 35%
ANO1 activ = activates or potentiates the mouse TMEM16A chloride channel; Q8BHY3; HEK293 TMEM16A/YFP-H148Q/I152L, iodide quench fluorescence; active compounds read low; B-score at 10 µM; 340,000 tested, 0.3% active; AID 623877;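 active = fluorescence-ratio B-score plate-corrected deviation score at least 3 library SD below zero, with starting fluorescence score within 5 deviations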;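 also: channel opened by trigger with iodide after compound preincubation; score built on the fluorescence ratio of max minus min over baseline; more negative score means more quench and so TMEM16A activation or potentiation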
aSyn 5UTR inh = MLPCN primary screen, SNCA 5' untranslated region | alpha-synuclein 5'UTR reporter, inhibitor activity | inhibition, % (tested at 7.5 µM) | 300,000 tested, 0.82% active | AID 1813; in the data active = inhibition above about 60%;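 also: H4 neuroglioblastoma cells stably carrying SNCA 5'UTR luciferase fusion; 0% = DMSO wells and 100% = positive control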
KLF5 inhibitor = kruppel-like factor 5 inhibition; DLD-1 KLF5 promoter-luciferase reporter, luminescence; inhibition, % at 5 µM; 290,000 tested, 0.23% active;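 active = inhibition above a per-plate limit of that plate's mean compound inhibition plus 3 SD, cut at about 60% in these data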;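 also: 0% = DMSO wells and 100% = LY294002 at 200 µM; higher means less KLF5 promoter-driven luciferase light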
* marks the source's active call; other numbers are inactive results; i = inactive; · = not tested or not shown.

SMILES	TMEM16A inh	Jurkat NFkB inh	697 NFkB inh	ANO1 activ	aSyn 5UTR inh	KLF5 inhibitor
O=C(O)Cc1cc(I)c(Oc2ccc(O)c(I)c2)c(I)c1	100*	-9.5	-21.6	·	5.1	11.9
COc1ccc(OC)c(Nc2cc(C)c3ccccc3n2)c1	i	30.8	-10.9	i	22.5	65.2*
Cc1ccc(OCC(O)CNC2CCCC2)c(C)c1 (stereo unspecified)	i	5.5	19.3	i	3.5	-50.5
CCOC(=O)c1cc(-c2ccccc2C)nn1CC1CC(c2cccnc2)=NO1 (stereo unspecified)	·	-8.8	-3.9	i	·	·
CCOC(=O)c1c(C)[nH]c(C(=O)COc2ccc3ccc(=O)oc3c2)c1C	·	0.1	5.6	i	·	·
O=S(=O)(c1ccc(OC(F)(F)F)cc1)N1CCC(O)(c2cccc(C(F)(F)F)c2)CC1	25*	-13.8	-2.0	i	22.0	-15.4
Cc1cccc(OCC(=O)NCCCNC(=O)c2ccc(C)nc2)c1	i	0.7	10.6	i	-14.3	-24.6
CC(C)Cc1nnc(NC(=O)C2CCCC2)s1	i	-12.8	-32.1	i	-36.0	-33.1
COc1ccc2sc3c(=O)[nH]c4ccccc4c3c2c1	i	2.5	-41.6	i	63.0*	-13.1
FC(F)(F)c1nnc(Nc2ccc(Cl)cc2)s1	i	-7.0	-1.2	i	-10.9	-16.7
Cc1ccc(C(=O)NNc2cc(N3CCCC3)nc(N3CCCC3)n2)cc1	i	-3.2	-21.9	·	73.7*	-26.2
COc1ccc(-c2csc(NC(=O)CSc3n[nH]c(C)n3)n2)cc1	25*	-32.8	-47.6	i	-103.6	-39.9
CN(C(=O)CSc1nnc(C2CC2)n1C1CC1)C1(C#N)CCCCC1	·	9.1	22.0	i	·	·
Cc1ccc(C(=O)Nc2ccc(Br)c(C(F)(F)F)c2)cc1	100*	-72.0	-129.0	i	-211.7	-114.9
Clc1ccc(-c2nnc(SCc3nc(-c4ccccc4)no3)o2)cc1	i	9.5	15.6	-4.7*	4.2	-9.3
Cc1ccc(C(=O)Cn2c(C)cc(C)c(C#N)c2=O)cc1	i	2.1	-24.8	i	-1.0	2.2
CCc1ccc2c(c1)C1(C(=O)N2)N2CCCC2C(C(=O)c2ccc3ccccc3c2)C12C(=O)Nc1ccccc12 (stereo unspecified)	i	-21.0	-38.8	i	-127.1	0.8
COc1cc(C(=O)Nc2ccc(C)c(S(=O)(=O)N(C)C)c2)ccc1OCC(=O)N1CCOCC1	i	-20.5	-4.0	i	-10.8	·
CCOC(=O)c1cnc2c(C#N)c(C)nn2c1C	i	0.0	-4.1	-22.8*	-10.0	-9.4
O=C(NNC(=O)c1cccc2ccccc12)c1ccc(-c2ccccc2)cc1	i	18.6	-21.0	-15.3*	-3.2	-8.2
N#CC1=C(SCC(=O)NC23CC4CC(CC(C4)C2)C3)NC(=O)C(C#N)C12CCCCC2 (stereo unspecified)	100*	12.4	-44.8	i	22.1	-41.7
CC(C)(C)n1nc(-c2ccc(F)cc2)c2c(N)ncnc21	i	-2.6	-24.3	i	70.9*	-40.8
CCC(C)(C)NC(=O)C(c1ccc(C)o1)N(Cc1ccc2c(c1)OCO2)C(=O)c1snc(C(N)=O)c1N (stereo unspecified)	i	-4.3	7.9	i	23.6	-10.4
CCOC(=O)COc1ccc(S(=O)(=O)Nc2cccc(SC)c2)cc1	25*	2.4	10.1	i	11.2	-1.3
CCOC(=O)N1CCN(C(=O)c2ccc(Cn3c(=S)[nH]c4ccc(Br)cc4c3=O)cc2)CC1	100*	36.8	30.2	i	-0.3	-2.5
SMILES	TMEM16A inh	Jurkat NFkB inh	697 NFkB inh	ANO1 activ	aSyn 5UTR inh	KLF5 inhibitor
CCOC(=O)Cc1csc(/N=C/c2c(O)n(-c3ccc(C)c(C)c3)c(=O)c3ccccc23)n1	i	21.2	13.3	i	105.0*	-7.8
COc1ccc(CCNC(=S)c2ccccc2)cc1OC	i	3.1	-25.7	i	-2.6	-7.0
Cc1ccc(NS(=O)(=O)c2cc(C(=O)NCCSc3ccc(C)cc3)ccc2C)cc1	i	7.7	1.1	i	29.0	0.3
CCCCCCCCn1c(=O)c(C(=O)OC)c(N)c2ccccc21	100*	17.4	-18.0	i	17.5	-21.3
COC(=O)c1c[nH]c(=S)n1Cc1ccccc1	·	·	·	-5.44*	·	·
CCOC(=O)N1CCN(CC(O)COc2ccccc2C(C)C)CC1 (stereo unspecified)	i	4.3	10.2	i	·	26.3

Screening data from PubChem BioAssay.
